High-throughput results as filed in PubChem BioAssay.
DT40 TDP1 no CPT: qHTS for Inhibitors of human tyrosyl-DNA phosphodiesterase 1 (TDP1): qHTS in cells in absence of CPT. Potency, µM (top dose mostly 46.2 µM), actives largely listed as inhibitors. AID 686978, 2013. DT40 Tdp1-/- hTDP1 cells, no CPT, ATP luminescence, 48 h. hit rate 15% among 420,000; further: nearly all actives have a fitted effect of over 55% in size
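DT40 Tdp1-/-;hTDP1 cells, no CPT (DMSO vehicle only), 400 cells/well; compounds pin-transferred; ≥48 hr, 37 °C; CellTiter-Glo 30 min RT dark, luminescence read.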
HT1080 IDH1KD tx: qHTS for induction of synthetic lethality in tumor cells producing 2HG: qHTS for the HT-1080-IDH1KD cell line; HT-1080 IDH1 knockdown viability, ATP luminescence, 48 h; Potency, µM (top dose mostly 46.1 µM), most hits filed as cytotoxic; hit rate 2% among 360,000; AID 686971, 2013
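IDH1KD HT-1080 cells, 750/well, RPMI + 5% FBS; compound pinned after 2 h settling; 48 h, 37 °C; CellTiter-Glo luminescence; % activity normalised to DMSO and no-cell wells; curves fitted, classed by r2 and efficacy.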
ELG1 DNA repair: qHTS screen for small molecules that inhibit ELG1-dependent DNA repair in human embryonic kidney (HEK293T) cells expressing luciferase-tagged ELG1; hit rate 2.3% among 330,000; Potency, µM (doses to about 46.1 µM), usual class: inhibitors; HEK293T ELG1-luciferase reporter, luminescence, 16 h; DNA damage induced by 5-fluorouridine; further: nearly all actives have a fitted effect of over 55% in size
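Overnight (16 hr) co-exposure of 2,000 cells/well to 5-fluorouridine and compound at 37 °C preceded detection. Luciferase was quantified via ONE-Glo luminescence; loss of signal denotes inhibition.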
DT40 TDP1 CPT: qHTS for Inhibitors of human tyrosyl-DNA phosphodiesterase 1 (TDP1): qHTS in cells in presence of CPT; Potency, µM (doses to about 46.2 µM), most hits filed as inhibitors; AID 686979, 2013; chicken DT40 Tdp1-/-;hTDP1 cells + 20 nM CPT, ATP luminescence, 48 h; hit rate 12% among 420,000; further: nearly all actives have a fitted effect of over 55% in size
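Chicken DT40 Tdp1-/- cells stably complemented with human TDP1 were seeded at 400 cells/well in medium containing 20 nM camptothecin, exposed to pin-transferred compounds, and grown at 37 °C for at least 48 hr. Viability was read as ATP luminescence.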
HT1080NT lethal: qHTS for induction of synthetic lethality in tumor cells producing 2HG: qHTS for the HT-1080-NT fibrosarcoma cell line; HT-1080-NT fibrosarcoma viability, CellTiter-Glo ATP luminescence, 48 h; Potency, µM (titrated, usually from 46.1 µM), actives largely listed as cytotoxic; hit rate 1.6% among 360,000; AID 686970, 2013;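 further: NT is the 2HG producing partner of a matched IDH1 knockdown line; nearly all actives have a fitted effect of over 55% in size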
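A 48-hour cytotoxicity screen used HT-1080-NT cells plated 2 hours before compound delivery. ATP-based CellTiter-Glo luminescence measured viability, normalized to DMSO and no-cell controls.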
IL1B secr inh: qHTS for Inhibitors of Inflammasome Signaling: IL-1-beta AlphaLISA Primary Screen. hit rate 4.7% among 360,000. THP-1 LPS/ATP IL-1B secretion, AlphaLISA, 16 h; hits give low values. activity change, % at 57.5 µM; in the data active means activity change below about -50%; inconclusive means mostly about -30% to -49%
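THP-1 cells pretreated 1 hr with compounds (up to 57.5 uM final), then stimulated with LPS (250 ng/mL final) plus ATP (1.25 mM final); secreted IL-1B measured by AlphaLISA after 16 hr, decreased signal indicating inhibition.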
A number is an active result; i = inactive; ? = inconclusive; nt = not tested or not shown; [ ] = dose if it differs, or a comment. The list is not random: actives were taken first. Their share in the collection is about 19%. Unless noted, the call rests on the fitted dose curve; in most records, active means well fitted curve in the direction sought with a large enough effect; inconclusive means small, poorly fitted or top-dose-only effect, or another doubt; inactive means no such curve, though single readings can be large; an effect the other way counts as inactive or inconclusive.

SMILES	DT40 TDP1 no CPT	HT1080 IDH1KD tx	ELG1 DNA repair	DT40 TDP1 CPT	HT1080NT lethal	IL1B secr inh
COCCn1c(SCC(=O)Nc2ccc(F)cc2)nc2c(oc3ccccc32)c1=O	i	i	i	i	i	i
COc1cccc(NC(=O)Cn2nnc(C(=O)Nc3cc(Cl)ccc3OC)c2N)c1	?	i	?	i	?	i
COc1ccc(S(=O)(=O)N2CCc3ccccc32)cc1C(=O)O	i	i	i	i	i	i
Cc1cccc(CC(=O)NCCc2csc(-c3ccc(C(F)(F)F)cc3)n2)c1	15µM	nt	nt	16µM	nt	nt
O=C(COC(=O)CCCN1C(=O)c2cccc3cccc(c23)C1=O)Nc1cccc(C(F)(F)F)c1	i	i	i	i	i	i
Clc1ccccc1-c1nc(Nc2ccccc2)nc2ccc(Br)cc12	18µM	nt	nt	?	nt	nt
O=C(COc1ccccc1)NC1CCSC1=O (centres undefined)	i	i	i	i	i	i
C#CC[N+](C)(C)CC#Cc1ccc(C)cc1	i	?	i	i	?	?
Cc1cccc(N2CCN(C3(c4ccccc4)C(=O)c4ccccc4C3=O)CC2C)c1 (centres undefined)	?	nt	nt	i	nt	nt
CC(C)(C)c1ccc(C2C(C(=O)c3ccco3)=C(O)C(=O)N2CC2CCCO2)cc1 (centres undefined)	18µM	i	i	?	i	i
O=C(CCc1ccccn1)NC1CCCc2c1cnn2-c1ccc(F)cc1F (centres undefined)	?	i	?	i	i	i
COc1ccc(CC(N)c2csc(NC(=O)NCc3ccccc3)n2)cc1 (centres undefined)	?	18.4µM	nt	20.6µM	?	i
Cc1ccccc1-c1cc(=O)c2ccccc2o1	?	i	i	21µM	i	i
COc1ccccc1C(CNC(=O)c1cccc(S(=O)(=O)NCc2ccccc2)c1)N(C)C (centres undefined)	i	i	i	?	i	i
CCOCCCNc1ncnc2onc(C)c12	?	nt	nt	i	nt	nt
COCCCNC(=O)CCCn1c(SCC(=O)c2ccc(F)cc2)nc2c(sc3ccccc32)c1=O	i	nt	nt	i	nt	nt
Cc1ccc(S(=O)(=O)N(C)c2ccc(OCC(=O)Nc3ccc(C(=O)N(C)C)cc3)cc2)cc1C	18µM	i	i	?	i	i
O=C(COC(=O)CN1C(=O)c2ccccc2C1=O)NC1CCCC1	i	i	i	i	i	i
O=Cc1cn(-c2ccccc2)nc1-c1cccnc1	i	i	i	i	i	-83
CCCCn1nnnc1C(c1ccnc2ccccc12)N1CCN(C/C=C/c2ccccc2)CC1 (centres undefined)	20.6µM	i	nt	20.6µM	?	i
COc1ccc(C(=O)N/C(=C/c2cccs2)c2nc3ccccc3[nH]2)cc1OC	?	i	?	?	i	i
CC1(C(=O)Nc2ccccc2)CCN1C(=O)Cc1ccc(-c2ccccc2)cc1 (centres undefined)	18µM	?	nt	23µM	?	i
CCN(CC)C(=O)c1cccc(-c2csc(C(C)(O)c3ccncc3)n2)c1 (centres undefined)	20.6µM	?	nt	18.4µM	?	i
Cc1ccc(C)c(NC(=O)c2cnn(-c3cccc(F)c3)c2C2CCN(C(=O)OC(C)(C)C)CC2)c1	23.1µM	nt	nt	?	nt	nt
O=C(Nc1c(C(=O)N2CCN(c3ccccn3)CC2)oc2ccccc12)c1cccc([N+](=O)[O-])c1	?	i	?	?	i	i
SMILES	DT40 TDP1 no CPT	HT1080 IDH1KD tx	ELG1 DNA repair	DT40 TDP1 CPT	HT1080NT lethal	IL1B secr inh
COc1ccc(-c2nc3cnc(N(C)C)nc3n(CCC#N)c2=O)cc1	i	nt	nt	i	nt	nt
Cc1ccc(S(=O)(=O)c2cc3cc(Br)ccc3oc2=O)cc1	i	i	?	i	i	i
Cc1cc(C)c2c(CC(=O)N(Cc3ccc(N(C)C)cc3)Cc3ccco3)coc2c1	20.6µM	nt	nt	14.6µM	nt	nt
Cc1ccc(S(=O)(=O)N2[C@@H](c3cccc(Cl)c3)C(C(=O)OC(C)(C)C)=CC[C@H]2c2ccc(C(C)C)cc2)cc1	15µM	i	nt	?	i	i
Cc1ccc(CN(CC(O)COc2cccc3[nH]cc(C)c23)C(C)(C)C)cc1 (centres undefined)	?	i	i	21µM	?	i
COc1ccc(NC(=O)CCNS(=O)(=O)c2cccc3nsnc23)c(OC)c1	i	i	i	i	i	i
CCc1ccc2oc(C(=O)Nc3nc(-c4ccccc4)ns3)c(C)c2c1	i	nt	nt	i	nt	nt
COc1cccc(Nc2cc(N3CCOCC3)c3nonc3c2[N+](=O)[O-])c1	18µM	i	?	21µM	i	i
COc1ccc(-c2cc(C(=O)O)n(Cc3ccccc3)n2)cc1	i	nt	nt	i	nt	nt
CCCCc1c(C)nc2c(-c3ccc(OC)cc3)c(C)[nH]n2c1=O	10µM	nt	nt	16µM	nt	nt
Cc1ccc(-c2cnc(NC(=O)c3cccc(Br)c3)s2)c(C)c1	?	i	i	?	i	-58
C=CCn1c(/N=C/c2ccc3c(c2)OCO3)nc2ccccc21	i	i	i	i	i	i
COc1ccc(OCC(=O)Nc2ccc3c(c2)nc(CCN2CCC(C)CC2)n3C)cc1	i	i	i	i	i	i
O=C(Nc1ccc(S(=O)(=O)C(F)F)cc1)c1cccc(S(=O)(=O)N2CCOCC2)c1	15µM	i	?	?	i	?
CC1(C(=O)Nc2ccc3c(c2)OCCO3)CCN1Cc1ccc2ccccc2c1 (centres undefined)	i	?	nt	?	?	i
CCn1c(C(=O)NCc2ccc(OC(C)C)cc2)cc2oc3ccccc3c21	i	nt	nt	i	nt	nt
CN(Cc1c(F)cccc1Cl)C(=O)c1cccc(S(=O)(=O)NCc2ccccc2)c1	18µM	i	i	23µM	i	i
O=C(NCc1ccc(Cl)cc1)c1ccc(CSCc2cccc(Cl)c2)o1	?	nt	nt	i	nt	nt
O=C(N/N=C/c1cc(Br)ccc1O)c1cccc(N2CCCC2=O)c1	4.6µM	?	?	1.6µM	?	i
CC(C)C(=O)NC(c1ccco1)c1ccc2cccnc2c1O (centres undefined)	4.6µM	?	2.9µM	3.3µM	4.1µM	i
O=C(NCCC1CCCCN1S(=O)(=O)c1cccs1)C(=O)Nc1ccccc1 (centres undefined)	23.1µM	i	i	16.4µM	i	?
C=C1CCN([C@@H](CC(C)C)C(=O)NCc2ccco2)S(=O)(=O)c2ccccc21	?	i	nt	?	i	i
COc1ccc(S(=O)(=O)Nc2ccc3c(c2)OCCO3)cc1OC	i	i	?	i	i	i
CC(=O)OC(C)OC(=O)C(C)c1ccc(-c2ccccc2)c(F)c1 (centres undefined)	i	nt	nt	i	nt	nt
O=C(CSc1nc(Cc2ccccc2)nc2ccccc12)c1ccc2c(c1)OCCO2	23µM	i	?	16µM	?	i
